The target of assay [1] is Mast/stem cell growth factor receptor Kit (Homo sapiens) (UniProt P10721). To be noted: at 1 µM.
The subject of assay [2] is Mast/stem cell growth factor receptor Kit (Homo sapiens), P10721 [D816V]. The following applies: at 0.1 µM.
For assay [3] the test system is unchanged. To be noted: at 1 µM.
Assay [4] relates to Mast/stem cell growth factor receptor Kit (Homo sapiens), P10721 [T670I]. The following applies: at 0.1 µM.
Assay [5] shares this test system. The following applies: at 1 µM.
Assay [6] has as its system Mast/stem cell growth factor receptor Kit (Homo sapiens), P10721 [V560G]. To be noted: at 0.1 µM.
Assay [7] has the same test system. The following applies: at 1 µM.
The target in assay [8] is Tyrosine-protein kinase Lck (Homo sapiens) (UniProt P06239). To be noted: at 0.1 µM.
Sequence of Tyrosine-protein kinase Lck (Homo sapiens) (P06239 2-509 limits assumed): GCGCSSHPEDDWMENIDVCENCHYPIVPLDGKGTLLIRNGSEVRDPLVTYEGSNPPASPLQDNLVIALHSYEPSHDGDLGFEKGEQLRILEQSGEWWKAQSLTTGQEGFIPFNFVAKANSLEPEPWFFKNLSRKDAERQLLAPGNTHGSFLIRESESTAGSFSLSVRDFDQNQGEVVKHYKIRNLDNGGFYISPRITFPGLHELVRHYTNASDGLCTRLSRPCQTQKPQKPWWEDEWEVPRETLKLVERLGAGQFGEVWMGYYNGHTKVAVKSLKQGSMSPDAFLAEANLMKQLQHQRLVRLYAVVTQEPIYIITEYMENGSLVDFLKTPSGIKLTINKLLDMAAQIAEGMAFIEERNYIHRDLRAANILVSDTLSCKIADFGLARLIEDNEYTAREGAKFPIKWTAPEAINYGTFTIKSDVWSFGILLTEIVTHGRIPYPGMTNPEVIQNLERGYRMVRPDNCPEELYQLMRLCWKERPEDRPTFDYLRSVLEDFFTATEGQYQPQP
Assay [9] has the same target. To be noted: at 1 µM.
The target in assay [10] is Leukocyte tyrosine kinase receptor (Homo sapiens) (UniProt P29376). To be noted: at 0.1 µM.
Sequence of Leukocyte tyrosine kinase receptor (Homo sapiens) (P29376 whole entry): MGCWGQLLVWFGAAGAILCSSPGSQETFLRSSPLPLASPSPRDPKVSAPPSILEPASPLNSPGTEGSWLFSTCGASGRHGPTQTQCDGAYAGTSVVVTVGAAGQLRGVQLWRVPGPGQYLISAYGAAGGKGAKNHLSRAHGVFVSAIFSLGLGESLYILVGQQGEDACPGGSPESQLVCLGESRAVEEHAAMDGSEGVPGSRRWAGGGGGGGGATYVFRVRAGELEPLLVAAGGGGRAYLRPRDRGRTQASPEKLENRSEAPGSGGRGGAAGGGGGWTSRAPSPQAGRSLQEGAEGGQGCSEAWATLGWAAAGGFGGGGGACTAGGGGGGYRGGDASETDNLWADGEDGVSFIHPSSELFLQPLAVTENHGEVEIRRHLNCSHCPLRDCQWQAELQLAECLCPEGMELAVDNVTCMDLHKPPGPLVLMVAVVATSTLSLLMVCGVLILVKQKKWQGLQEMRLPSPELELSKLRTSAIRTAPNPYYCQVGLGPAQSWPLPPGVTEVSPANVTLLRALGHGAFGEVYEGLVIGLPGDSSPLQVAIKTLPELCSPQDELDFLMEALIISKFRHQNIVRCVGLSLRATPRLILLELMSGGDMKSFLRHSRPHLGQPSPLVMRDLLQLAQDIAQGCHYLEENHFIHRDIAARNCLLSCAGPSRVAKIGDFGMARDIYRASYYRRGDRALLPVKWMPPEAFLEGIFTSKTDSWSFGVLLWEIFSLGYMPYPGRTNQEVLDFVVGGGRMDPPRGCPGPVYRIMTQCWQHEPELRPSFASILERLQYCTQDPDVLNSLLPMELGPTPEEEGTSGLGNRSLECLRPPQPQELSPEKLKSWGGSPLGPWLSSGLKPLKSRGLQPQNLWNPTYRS
Assay [11] shares this target. To be noted: at 1 µM.
The target of assay [12] is Tyrosine-protein kinase Lyn (Homo sapiens) (UniProt P07948). To be noted: at 0.1 µM.
Sequence of Tyrosine-protein kinase Lyn (Homo sapiens) (P07948 2-512 limits assumed): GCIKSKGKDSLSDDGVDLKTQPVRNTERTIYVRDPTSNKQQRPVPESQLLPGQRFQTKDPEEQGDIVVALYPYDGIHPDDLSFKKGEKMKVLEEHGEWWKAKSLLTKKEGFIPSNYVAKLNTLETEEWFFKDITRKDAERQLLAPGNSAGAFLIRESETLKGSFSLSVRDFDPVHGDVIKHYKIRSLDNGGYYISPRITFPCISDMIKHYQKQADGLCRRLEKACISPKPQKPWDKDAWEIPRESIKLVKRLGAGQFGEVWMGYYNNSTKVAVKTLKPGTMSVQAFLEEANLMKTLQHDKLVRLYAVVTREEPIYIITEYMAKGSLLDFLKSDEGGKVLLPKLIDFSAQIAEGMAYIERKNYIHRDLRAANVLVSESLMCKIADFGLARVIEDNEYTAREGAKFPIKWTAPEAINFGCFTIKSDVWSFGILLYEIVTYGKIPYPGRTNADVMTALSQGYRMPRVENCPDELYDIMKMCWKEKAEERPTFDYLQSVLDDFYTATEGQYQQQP
Assay [13] shares this target. The following applies: at 1 µM.
The target is the same in assay [14]. To be noted: at 0.1 µM. The source holds these as a separate data set.
Assay [15] shares this target. To be noted: at 1 µM. The source holds these as a separate data set.
Assay [16] has as its target T1, Tyrosine-protein kinase Mer (Homo sapiens) (UniProt Q12866).
T1 sequence (whole entry): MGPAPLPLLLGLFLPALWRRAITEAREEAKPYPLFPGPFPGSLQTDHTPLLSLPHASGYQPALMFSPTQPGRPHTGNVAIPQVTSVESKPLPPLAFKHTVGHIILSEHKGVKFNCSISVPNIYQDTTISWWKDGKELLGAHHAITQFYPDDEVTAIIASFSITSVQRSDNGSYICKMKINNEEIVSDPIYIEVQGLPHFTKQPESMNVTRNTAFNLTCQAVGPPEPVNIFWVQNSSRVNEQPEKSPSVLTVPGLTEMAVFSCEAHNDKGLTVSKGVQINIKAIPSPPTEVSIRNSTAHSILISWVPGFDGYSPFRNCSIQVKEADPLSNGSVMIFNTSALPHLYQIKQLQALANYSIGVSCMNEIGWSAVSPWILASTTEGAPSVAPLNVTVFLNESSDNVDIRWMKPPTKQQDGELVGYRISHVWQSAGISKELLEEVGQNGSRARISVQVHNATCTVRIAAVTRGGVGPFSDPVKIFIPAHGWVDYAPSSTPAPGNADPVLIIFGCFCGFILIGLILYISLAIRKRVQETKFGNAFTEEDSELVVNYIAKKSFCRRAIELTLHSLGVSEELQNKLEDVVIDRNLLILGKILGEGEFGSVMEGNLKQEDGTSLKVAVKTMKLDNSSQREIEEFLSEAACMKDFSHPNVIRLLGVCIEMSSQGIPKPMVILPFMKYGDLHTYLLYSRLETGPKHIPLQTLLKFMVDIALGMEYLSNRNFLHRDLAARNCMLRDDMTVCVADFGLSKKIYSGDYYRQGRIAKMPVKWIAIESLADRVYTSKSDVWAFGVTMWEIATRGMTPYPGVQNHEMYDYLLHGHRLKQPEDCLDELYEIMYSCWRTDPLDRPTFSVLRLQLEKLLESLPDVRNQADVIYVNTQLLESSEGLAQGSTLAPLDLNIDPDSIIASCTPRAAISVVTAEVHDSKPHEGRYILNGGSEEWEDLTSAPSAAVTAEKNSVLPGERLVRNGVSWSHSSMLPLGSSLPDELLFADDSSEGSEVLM
The following applies: at 0.1 µM.

In assay [17] the target is T1, Tyrosine-protein kinase Mer (Homo sapiens). To be noted: at 1 µM.
For assay [18], the target named is Hepatocyte growth factor receptor (Homo sapiens) (UniProt P08581). The following applies: at 0.1 µM.
Sequence of Hepatocyte growth factor receptor (Homo sapiens) (P08581 whole entry): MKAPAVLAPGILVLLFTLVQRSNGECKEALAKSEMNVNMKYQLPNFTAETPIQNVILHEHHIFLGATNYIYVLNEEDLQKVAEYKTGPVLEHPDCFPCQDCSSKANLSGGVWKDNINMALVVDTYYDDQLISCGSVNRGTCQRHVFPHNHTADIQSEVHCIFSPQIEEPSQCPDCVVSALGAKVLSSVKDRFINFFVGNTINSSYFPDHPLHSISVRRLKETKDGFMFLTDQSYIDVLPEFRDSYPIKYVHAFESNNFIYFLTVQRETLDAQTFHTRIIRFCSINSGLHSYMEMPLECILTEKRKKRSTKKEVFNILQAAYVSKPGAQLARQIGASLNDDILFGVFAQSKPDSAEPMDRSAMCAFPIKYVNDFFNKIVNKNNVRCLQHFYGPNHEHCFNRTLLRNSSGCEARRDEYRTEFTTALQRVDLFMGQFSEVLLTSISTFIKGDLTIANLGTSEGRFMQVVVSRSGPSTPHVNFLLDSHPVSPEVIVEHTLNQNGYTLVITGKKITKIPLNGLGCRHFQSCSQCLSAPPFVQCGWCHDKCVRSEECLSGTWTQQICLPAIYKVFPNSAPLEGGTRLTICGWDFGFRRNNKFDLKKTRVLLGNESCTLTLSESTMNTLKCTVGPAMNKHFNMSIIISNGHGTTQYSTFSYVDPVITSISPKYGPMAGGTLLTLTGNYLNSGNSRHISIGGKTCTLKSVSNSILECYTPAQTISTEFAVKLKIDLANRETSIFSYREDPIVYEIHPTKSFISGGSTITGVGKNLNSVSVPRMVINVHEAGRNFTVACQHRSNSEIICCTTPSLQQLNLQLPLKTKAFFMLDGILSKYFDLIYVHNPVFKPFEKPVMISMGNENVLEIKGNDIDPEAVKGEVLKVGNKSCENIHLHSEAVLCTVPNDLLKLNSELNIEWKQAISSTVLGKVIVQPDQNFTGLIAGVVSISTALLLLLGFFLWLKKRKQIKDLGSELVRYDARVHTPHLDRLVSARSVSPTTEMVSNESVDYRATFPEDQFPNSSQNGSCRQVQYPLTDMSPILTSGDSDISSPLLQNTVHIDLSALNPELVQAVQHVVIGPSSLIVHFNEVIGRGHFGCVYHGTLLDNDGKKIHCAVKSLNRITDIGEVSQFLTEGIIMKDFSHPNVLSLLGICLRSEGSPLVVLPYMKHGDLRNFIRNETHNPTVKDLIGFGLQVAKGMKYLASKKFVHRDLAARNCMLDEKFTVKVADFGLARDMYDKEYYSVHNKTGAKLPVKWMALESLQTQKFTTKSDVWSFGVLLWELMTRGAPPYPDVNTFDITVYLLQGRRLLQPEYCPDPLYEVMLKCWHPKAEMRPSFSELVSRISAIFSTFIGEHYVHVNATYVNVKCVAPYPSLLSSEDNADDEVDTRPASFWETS
For assay [19] the target is unchanged. The following applies: at 1 µM.
For assay [20], the target named is T2, Muscle, skeletal receptor tyrosine-protein kinase (Homo sapiens) (UniProt O15146).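 Also: values are mean inhibition of MuSK from the GSK PKIS kinase screening panel.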
T2 sequence (whole entry): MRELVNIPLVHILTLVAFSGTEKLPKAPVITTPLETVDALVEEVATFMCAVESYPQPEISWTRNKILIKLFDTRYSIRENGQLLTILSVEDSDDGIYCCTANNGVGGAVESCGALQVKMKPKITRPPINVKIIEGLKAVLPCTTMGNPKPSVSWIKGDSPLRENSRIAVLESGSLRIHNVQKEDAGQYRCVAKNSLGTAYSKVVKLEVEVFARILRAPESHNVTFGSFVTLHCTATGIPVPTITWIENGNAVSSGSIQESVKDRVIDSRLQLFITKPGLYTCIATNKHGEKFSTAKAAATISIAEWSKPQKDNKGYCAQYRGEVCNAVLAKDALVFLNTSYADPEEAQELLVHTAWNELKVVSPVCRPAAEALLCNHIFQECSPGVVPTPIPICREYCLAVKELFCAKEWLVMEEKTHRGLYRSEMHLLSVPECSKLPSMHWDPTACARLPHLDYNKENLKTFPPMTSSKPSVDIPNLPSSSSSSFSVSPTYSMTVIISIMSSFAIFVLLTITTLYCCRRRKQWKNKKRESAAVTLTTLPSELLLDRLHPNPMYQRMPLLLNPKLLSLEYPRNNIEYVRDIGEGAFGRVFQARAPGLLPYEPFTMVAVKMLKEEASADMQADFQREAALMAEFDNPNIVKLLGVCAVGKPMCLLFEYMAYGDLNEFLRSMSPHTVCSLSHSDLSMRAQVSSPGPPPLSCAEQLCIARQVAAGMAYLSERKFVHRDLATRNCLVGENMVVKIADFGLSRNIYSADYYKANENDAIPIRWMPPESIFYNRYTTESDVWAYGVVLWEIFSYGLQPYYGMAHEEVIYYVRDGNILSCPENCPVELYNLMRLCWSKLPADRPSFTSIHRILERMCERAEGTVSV
The following applies: at 0.1 µM.

As usually defined, the inhibition is the drop in the measured response relative to a control, in per cent.

Sequence of Mast/stem cell growth factor receptor Kit (Homo sapiens), P10721 [T670I] (P10721 whole entry T670I): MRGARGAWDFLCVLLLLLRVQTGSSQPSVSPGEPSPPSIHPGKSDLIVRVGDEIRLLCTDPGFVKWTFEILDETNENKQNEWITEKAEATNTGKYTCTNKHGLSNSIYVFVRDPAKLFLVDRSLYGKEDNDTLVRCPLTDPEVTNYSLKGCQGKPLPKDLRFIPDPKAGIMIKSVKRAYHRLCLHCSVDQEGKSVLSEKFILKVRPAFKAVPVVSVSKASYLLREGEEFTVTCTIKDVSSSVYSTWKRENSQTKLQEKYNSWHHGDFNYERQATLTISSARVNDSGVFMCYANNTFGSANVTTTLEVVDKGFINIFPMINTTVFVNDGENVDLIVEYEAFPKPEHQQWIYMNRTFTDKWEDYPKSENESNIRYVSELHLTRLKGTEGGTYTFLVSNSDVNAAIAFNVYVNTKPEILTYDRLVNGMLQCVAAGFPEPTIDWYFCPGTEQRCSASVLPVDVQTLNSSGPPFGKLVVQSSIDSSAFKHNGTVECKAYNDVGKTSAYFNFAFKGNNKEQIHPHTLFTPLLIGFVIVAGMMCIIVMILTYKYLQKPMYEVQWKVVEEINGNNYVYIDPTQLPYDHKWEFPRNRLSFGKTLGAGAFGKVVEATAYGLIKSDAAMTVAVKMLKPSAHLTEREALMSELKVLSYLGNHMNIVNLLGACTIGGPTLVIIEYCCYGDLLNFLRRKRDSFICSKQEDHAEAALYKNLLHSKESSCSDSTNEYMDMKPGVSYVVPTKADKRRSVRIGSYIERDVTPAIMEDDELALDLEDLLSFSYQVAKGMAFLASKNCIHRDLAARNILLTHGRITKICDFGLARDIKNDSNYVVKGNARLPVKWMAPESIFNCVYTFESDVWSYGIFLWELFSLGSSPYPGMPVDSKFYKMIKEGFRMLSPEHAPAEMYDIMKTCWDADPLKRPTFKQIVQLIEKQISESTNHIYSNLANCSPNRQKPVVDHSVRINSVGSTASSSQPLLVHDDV
Sequence of Mast/stem cell growth factor receptor Kit (Homo sapiens), P10721 [V560G] (P10721 whole entry V560G): as the sequence (P10721 whole entry T670I) above, with V560G, I670T counted along it
Sequence of Mast/stem cell growth factor receptor Kit (Homo sapiens), P10721 [D816V] (P10721 whole entry D816V): as the sequence (P10721 whole entry T670I) above, with I670T, D816V counted along it
Sequence of Mast/stem cell growth factor receptor Kit (Homo sapiens) (P10721 whole entry): as the sequence (P10721 whole entry T670I) above, with I670T counted along it

As to `CCCN1CCC(c2ccc(Nc3nc(Nc4cc(F)ccc4C(N)=O)c4cc[nH]c4n3)c(OC)c2)CC1`, the inhibition in assay [1] was 23.6%; in assay [2], 7.89%; in [3], 4.96%; in assay [4], 4.05%; in assay [5], 8.96%; in [6], -2.53%. Further, the inhibition is 1.43% in [7]; 2.44% in [8]; 9.44% in assay [9]; 94.6% in assay [10]; 95% in assay [11]; 6.55% in [12]. The inhibition in assay [13] is 11.2%; in assay [14], 4.92%; in assay [15], 7.3%; in assay [16], 2.18%; in assay [17], 20%; in assay [18], 8.25%. Moreover, the inhibition was 22.9% in [19] and 4.34% in assay [20].

With `[O-][S+]1CCN(Cc2ccc(-c3ccc4ncnc(Nc5ccc(OCc6cccc(F)c6)c(Cl)c5)c4c3)o2)CC1`, the inhibition was 10.1% in assay [1]; 6.9% in assay [2]; 3.81% in assay [3]; 2.75% in assay [4]; 5.16% in assay [5]; -2.67% in assay [6]. Moreover, the inhibition in assay [7] was -0.28%; in [8] it was 2.85%; in assay [9] it was 8.2%; in assay [10] it was 7.04%; in [11], 7.31%; in [12] it was 6.15%. Moreover, the inhibition in [13] was 8.63%; in [14], 5.42%; in assay [15] it was 7.66%; in assay [16], 2.54%; in [17], 31%; in assay [18], 11.9%. The inhibition was found to be 10.6% in [19] and 3.52% in assay [20].

Take `CS(=O)(=O)CCNCc1ccc(-c2ccc3ncnc(Nc4ccc(OCc5ccccc5)c(C(F)(F)F)c4)c3c2)o1`: the inhibition was 4.84% in assay [1]; 2.36% in [2]; 4.65% in assay [3]; 3.39% in [4]; 2.42% in [5]; 1.13% in assay [6]. Besides, the inhibition in assay [7] was -2.89%; in assay [8], 3.56%; in assay [9] it was 5.95%; in [10] it was 3.91%; in [11] it was 3.64%; in assay [12], 4.35%. The inhibition in assay [13] was 10.4%; in assay [14], 2.65%; in assay [15], 2.28%; in assay [16], -0.65%; in assay [17], 1.81%; in assay [18], 0.49%. In addition, the inhibition in [19] was determined as 5.8%; in assay [20] it was 1.44%.

Regarding `NS(=O)(=O)c1ccc(N/N=C2\C(=O)Nc3ccc4ncccc4c32)cc1`, the inhibition stood at 90.7% in assay [1]; 5.95% in [2]; 23.6% in assay [3]; 10.2% in [4]; 69.4% in assay [5]; 3.66% in assay [6]. Besides, the inhibition in assay [7] is 36.8%; in [8], 5.5%; in assay [9] it was 30.1%; in assay [10], 2.17%; in [11], 10.1%; in assay [12], 8.74%. The inhibition in assay [13] worked out at 44.3%; in assay [14], 6.92%; in assay [15] it was 40%; in [16] it was 1.59%; in assay [17], 17.5%; in [18], 4.71%. Besides, the inhibition was 19.4% in assay [19] and 11.3% in assay [20].

For the compound `COc1cc2c(cc1Nc1nc(Nc3ccsc3C(N)=O)c3cc[nH]c3n1)N(C(=O)CN(C)C)CCC2(C)C`, the inhibition in [1] is 67.6%; in assay [2], 3.34%; in assay [3], 7.2%; in assay [4], 5.12%; in [5] it was 16.2%; in assay [6], 5.02%. Also, the inhibition in assay [7] came to 17.8%; in assay [8] it was 0.99%; in assay [9] it was 4.76%; in [10], 95.3%; in assay [11] it was 96.3%; in assay [12], 4.53%. In addition, the inhibition was 4.24% in [13]; 2.04% in assay [14]; 2.4% in assay [15]; 3.14% in assay [16]; 16.1% in assay [17]; 5.6% in assay [18]. For the same compound, the results for the inhibition in assay [19] and in assay [20] were 23.1% and 14.8%, respectively.

In the case of `COC(=O)Nc1nc2ccc(Oc3ccc(NC(=O)Nc4cccc(Cl)c4)cc3)cc2[nH]1`, the inhibition is 90.8% in [1]; -0.72% in assay [2]; -1.6% in assay [3]; 22.5% in [4]; 57.1% in assay [5]; 69.5% in [6]. Besides, the inhibition in assay [7] stood at 91.2%; in [8], 2.47%; in [9], 9.47%; in assay [10], 2.31%; in [11] it was 1.17%; in assay [12] it was 5.13%. In addition, the inhibition came out at 13.5% in assay [13]; 4.25% in [14]; 11.1% in assay [15]; 2.64% in assay [16]; 2.51% in assay [17]; 9.7% in assay [18]. In addition, the inhibition in assay [19] was 12.3%; in [20], 10.2%.

For the compound `c1cc(-c2cnn3nc(N4CCOCC4)ccc23)nc(NC2CC2)n1`, the inhibition came to 20.9% in assay [1]; 0.53% in [2]; 4.82% in assay [3]; 7.12% in assay [4]; 3.28% in assay [5]; 4.27% in assay [6]. In addition, the inhibition in assay [7] came to 5%; in assay [8], 1.31%; in [9], 3.4%; in assay [10] it was 2.15%; in assay [11], 6.33%; in [12], 3.58%. Further, the inhibition in [13] is 2.39%; in [14], 2.01%; in [15], 3.12%; in assay [16], 1.15%; in [17], 6.24%; in [18] it was -2.37%. Further, the results for the inhibition in assay [19] and in [20] were 2.41% and 4.2%, respectively.

For the compound `Cc1cccc2c1NC(=O)/C2=N\Nc1ccc(S(N)(=O)=O)cc1`, the inhibition was 34.3% in [1]; 1.59% in [2]; -1.26% in assay [3]; 6.87% in [4]; 7.06% in assay [5]; 2.17% in assay [6]. Moreover, the inhibition in [7] is 6.53%; in assay [8], 1.96%; in assay [9] it was 2.95%; in assay [10], 2.01%; in assay [11], 2%; in assay [12] it was 3.38%. Besides, the inhibition in [13] amounted to 5.9%; in [14], 1.15%; in [15], 2.52%; in [16], 1.25%; in assay [17], 2.98%; in assay [18] it was 4.07%. Also, the results for the inhibition in assay [19] and in [20] were -0.51% and 2.77%, respectively.

On to `Fc1ccc(-c2nn3ccccc3c2-c2ccncc2)cc1`, for which the inhibition in assay [1] was 12.1%; in assay [2], -1.36%; in [3], -0.05%; in assay [4] it was -0.12%; in assay [5], 1.47%; in assay [6], -1.06%. Moreover, the inhibition in assay [7] stood at 1.71%; in assay [8], 1.24%; in [9], 5.7%; in assay [10], 1.27%; in assay [11] it was 0.03%; in assay [12], 0.64%. Moreover, the inhibition in assay [13] was 6.12%; in assay [14], 0.28%; in assay [15], 4.71%; in assay [16], 1.48%; in [17], 2.6%; in assay [18], -1.86%. Further, the inhibition in assay [19] worked out at 3.37%; in [20], 3.06%.

For the origin of these results see ChEMBL document CHEMBL1961873, “Compounds: GSK PKIS; Assays: Nanosyn kinase panel” (2012).
